About 83,000 compounds went through this panel and 20% of them were active in at least one assay; those are over-represented in the sample as a whole.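 Note: values are percent growth. 100 is the growth of untreated cells, values between 100 and 0 indicate rising inhibition; between -100 and 0 indicates cell death.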 A number with no mark means an inactive call. Calls of active or inactive are those of the source. The calls were made as follows: active = growth percent below 10; inactive = the rest.
What was measured:
Test in all cases: NCI-60 one-dose screen, 48 h (100 = growth as untreated, 0 = no growth, -100 = all killed)
Conditions in all cases: 10 µM unless noted
[1] = system: NCI-H23 lung
[2] = system: NCI-H226 lung
[3] = system: NCI-H322M lung
[4] = system: HOP-62 NSCLC
[5] = system: NCI-H460 lung
[6] = system: HOP-92 NSCLC
[7] = system: NCI-H522 lung
[8] = system: A549/ATCC NSCLC
[9] = system: 786-0 renal
[10] = system: COLO 205 colon
[11] = system: DU-145 prostate
[12] = system: K-562 leukemia
[13] = system: MALME-3M melanoma
[14] = system: MDA-MB-231 breast
[15] = system: RXF 393 renal
[16] = system: SF-268 CNS
[17] = system: SF-295 CNS
[18] = system: SF-539 CNS
[19] = system: UACC-257 melanoma
[20] = system: M14 melanoma

Structure (SMILES) | growth [1] | growth [2] | growth [3] | growth [4] | growth [5] | growth [6] | growth [7] | growth [8] | growth [9] | growth [10] | growth [11] | growth [12] | growth [13] | growth [14] | growth [15] | growth [16] | growth [17] | growth [18] | growth [19] | growth [20]
Cc1cc2c([nH]1)CSc1cc(S(=O)(=O)c3ccccc3)c(=O)[nH]c1-2 | 11.4% [100 µM] | 32.6% [100 µM] | 47.1% [100 µM] | 33% [100 µM] | 4.49% [100 µM] (active) | 16.3% [100 µM] | 23.3% [100 µM] | 52.2% [100 µM] | 21.5% [100 µM] | -40.5% [100 µM] (active) | 15% [100 µM] | 17% [100 µM] | 25.1% [100 µM] | 23.3% [100 µM] | 52.6% [100 µM] | 22.1% [100 µM] | 11% [100 µM] | -28.3% [100 µM] (active) | 62.2% [100 µM] | -13.7% [100 µM] (active)
CC[C@@H](C(=O)[C@@H](C)[C@@H](O)[C@H](C)[C@@H]1O[C@@H]([C@@H](CC)C(=O)NCCc2ccc(F)cc2)CC[C@@H]1C)C1O[C@]2(C=CC(=O)[C@]3(CC[C@@](C)([C@H]4CC[C@](O)(CC)[C@H](C)O4)O3)O2)[C@H](C)C[C@@H]1C (stereo not given in full) | 24.8% | 24.2% | 76.7% | 36% | 35% | -0.474% (active) | 33.3% | 20.3% | 50.3% | 29.5% | 50.5% | 17% | 36% | 13.8% | 42.7% | 24.2% | 18.4% | 47.7% | 43.5% | 25.4%
N#CC1=C(N)Oc2c(sc3c(F)cccc23)C1c1ccc(F)cc1 (stereo not given) | 38.9% | 36.5% | 49.3% | 35.1% | 11.6% | 44.5% | -3.69% (active) | 25.7% | 19.8% | 13% | 16.6% | 11.1% | 56.3% | 39.6% | -16.5% (active) | 54.4% | 14.6% | -14.3% (active) | 60.5% | 0.877% (active)
O=C1C(Cl)=C(Nc2ccc(O)cc2)C(=O)N1Cc1ccc(Cl)cc1 | 85.2% | 84.5% | 77% | 84.2% | 78.9% | 69.7% | 51.9% | 71.6% | 70.6% | 35.8% | 90.2% | 11.9% | 76.2% | 74.1% | 64.3% | 57.5% | 97.4% | 65% | 70% | 24.2%
Cc1c(-c2nc3ccc(F)cc3c(=O)[nH]2)c2ccccc2n1C | 50.5% | 61.1% | 78.5% | 38.4% | 16.2% | 60.5% | 42% | 46.4% | 37.9% | 30.9% | 53.6% | 15% | 48.4% | 57.8% | 14.3% | 54.1% | 15.1% | 23.8% | 55% | 18.2%
CC(C)c1ccc(NC(=O)Nc2ccc(NC(=O)CCCC(=O)NOCc3ccccc3)cc2)cc1 | 98.4% | 85.2% | 90.6% | 91.2% | 77.9% | 104% | 71.3% | 85.3% | 101% | 93.4% | 94.3% | 83.4% | 82.8% | 93.9% | 109% | 95.9% | 91.2% | 75.1% | 86.5% | 97.3%
CC(=O)c1cc(O)c2ccccc2c1O | 85.9% | 92.9% | 105% | 87.4% | 103% | 92.6% | 78.7% | 99.7% | 97.8% | 116% | 126% | 58% | 95.9% | 87.2% | 111% | 124% | 108% | 97.5% | 96.5% | 105%
COC(C(=O)[C@@H](O)[C@@H](C)O)[C@@H]1Cc2cc3cc(O[C@H]4C[C@@H](O[C@H]5C[C@@H](O)[C@H](O)C(C)O5)[C@H](O)C(C)O4)cc(O)c3c(O)c2C(=O)[C@H]1O[C@H]1C[C@@H](O[C@H]2C[C@@H](O[C@H]3C[C@@H](OC)[C@H](O)C(C)O3)[C@@H](O)C(C)O2)[C@H](O)C(C)O1 (stereo not given in full) | 47.4% | 38.8% | 50.2% | 18.8% | 18.7% | 64.2% | 15.5% | 19.2% | 50.7% | 31.2% | 53.5% | 38.6% | 25.8% | 43.2% | 27.6% | 49.9% | 30.7% | 38.1% | 19.9% | 57.2%
CCn1c(SCC(=O)c2ccc(Br)cc2)nnc1-c1ccncc1 | 105% | 99% | 110% | 109% | 108% | 114% | 96% | 106% | 114% | 114% | 103% | 91.5% | 105% | 106% | 113% | 96.5% | 101% | 99.3% | 107% | 108%
CCOC(=O)C#Cc1c(C(=O)OCC)nnn1[C@@H]1O[C@H](CO)[C@H]2OC3(CCCCC3)O[C@H]21 | 93.9% | 80.7% | 98% | 110% | 98.5% | 54.5% | -25.2% (active) | 95.2% | 66.9% | -27.2% (active) | 52.1% | 5.02% (active) | 55.1% | 95.6% | 9.92% (active) | 94.6% | 101% | 81.1% | 46.8% | 59.4%
O=c1oc2c(cnc3ccccc32)cc1-c1ccsc1 | 99.8% | 97.8% | 110% | 92.3% | 99.9% | 82.4% | 97.4% | 105% | 97.1% | 112% | 104% | 92.8% | 101% | 101% | 105% | 94.6% | 103% | 93.4% | 101% | 101%
CCCNC(=O)Oc1ccc(/C(=C(/C)Cc2ccc(OC)cc2)c2ccc(OCCCN(C)C)cc2)cc1 | 82.4% | 94.7% | 88.3% | 101% | 73.3% | 51.7% | 78.5% | 77.6% | 92% | 71.6% | 94.9% | 15.3% | 82.9% | 89.9% | 74.7% | 84% | 88.2% | 97.8% | 99.2% | 71.8%
Cc1cc(Cl)ccc1NC(=O)c1cc2ccccc2cc1O | 7.5% (active) | 33.5% | -1.74% (active) | 33.9% | 2.76% (active) | -12.1% (active) | -8.43% (active) | 20.8% | 28.4% | 99.8% | 31.1% | 9.93% (active) | 7.3% (active) | 23.7% | 28% | 30.8% | 8.91% (active) | 22.6% | -5.38% (active) | 30.4%
N#Cc1c(-c2ccc(Cl)cc2)nc(SCC(=O)NC2=NN=C(c3ccccc3)CS2)[nH]c1=O | 76.3% | 106% | 89.7% | 68.9% | 110% | 58.2% | 66.4% | 90.6% | 93% | 80.7% | 105% | 42.4% | 75% | 78.1% | 84.5% | 91.4% | 107% | 91.4% | 84% | 72.3%
COc1ccc2c3c([nH]c2c1)C(=O)c1nc(C)ccc1C3=O | 3.17% (active) | 66.1% | 43.4% | 46.6% | -34.9% (active) | 86% | 56% | -11.9% (active) | 79.7% | 63.2% | -73.2% (active) | 40.7% | -61.8% (active) | 49.8% | 69.9% | 69.5% | 45.8% | 54.8% | 32.7% | 19%

Source: PubChem BioAssay (NCI)
